Bioassay records (PubChem BioAssay)
Shiga toxin inh: inhibitors of Shiga toxin in Vero cells; 290,000 compounds, 9.2% hits; Vero cells, Shiga toxin protein synthesis inhibition reporter; inhibition, % at 38.7 µM; in the data active means inhibition mostly above about 28%, no sharp cut-off; inactive means mostly below about 43%
Cycloheximide cs: counter-screen for Shiga toxin inhibitors: cycloheximide protein synthesis inhibition. cell reporter, cycloheximide protein synthesis inhibition counterscreen. AID 2314. max response, %. 300,000 compounds, 12% hits; in the data active means max response mostly above about 13%, no sharp cut-off; inactive means mostly below about 14%; further: read at 38.3 µM for the half of the compounds with a filed dose
Pf growth 96h: P. falciparum growth inhibition at 96 hour, primary screen for plastid delayed-death inhibitors | P. falciparum luciferase reporter growth, 96 h | Potency, µM (doses to about 28.7 µM), most hits filed as inhibitors | 320,000 compounds, 6.9% hits
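Delayed-death screen, second-generation endpoint: infected erythrocytes, 2% hematocrit, 0.05% parasitemia final; 96 hours at 37 C, 5% CO2; luciferase detection reagent; luminescence decrease equals reduced growth.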
Pf growth 48h: P. falciparum growth inhibition at 48 hours (one generation); Potency, µM (series often up to 28.7 µM), most hits filed as inhibitors; P. falciparum luciferase growth in erythrocytes, 48 h; 310,000 compounds, 5.9% hits
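First compound was added to culture medium, then infected red cells at 0.1% parasitemia and 2% hematocrit (final). After incubation at 37 C under 5% CO2, luciferase detection reagent was dispensed and light output recorded.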
Hits are given with their value. An excerpt weighted towards active compounds, which were near 21% of everything screened. Unless noted, the call rests on the fitted dose curve; in most records, active means well fitted inhibition curve with a large enough effect; inconclusive means small, poorly fitted or top-dose-only effect, or another doubt; inactive means no such curve, though single readings can be large or run the other way.

What do the screens show for `CCCCOc1ccc(C2CC(=O)NC2=O)cc1` (stereo not drawn)?
Shiga toxin inh: 67; Cycloheximide cs: 36; Pf growth 48h: inactive

Results for Brc1ccc(-c2csc(Nc3nc(-c4ccc(Br)cc4)cs3)n2)cc1 ?
Shiga toxin inh: inactive; Cycloheximide cs: 22; Pf growth 96h: inconclusive; Pf growth 48h: inconclusive

What do the screens show for `Brc1ccc(Sc2cnc3ccccc3n2)cc1`?
Shiga toxin inh: 76; Cycloheximide cs: 33; Pf growth 96h: inactive; Pf growth 48h: inactive

How did NC(=S)N/N=C/c1c[nH]c2ccc(OCc3ccccc3)cc12 do in these assays?
Shiga toxin inh: inactive; Cycloheximide cs: inactive; Pf growth 96h: inconclusive; Pf growth 48h: inconclusive

Results for CC(C)c1ccc(/C=C2\SC(=O)N(CC(=O)NCCCn3ccnc3)C2=O)cc1 ?
Shiga toxin inh: 69; Cycloheximide cs: 39; Pf growth 96h: inactive; Pf growth 48h: inactive

How did CC1CC(=O)Nc2ccccc2N1S(=O)(=O)c1ccccc1 (stereo not drawn) do in these assays?
Shiga toxin inh: inactive; Cycloheximide cs: inactive; Pf growth 96h: inactive; Pf growth 48h: inactive

How did O=C(COc1ccc(Br)cc1)NCc1cn2ccccc2n1 do in these assays?
Shiga toxin inh: inactive; Cycloheximide cs: inactive; Pf growth 96h: inactive; Pf growth 48h: inactive

Results for Cc1ccccc1-c1nc2sc(C)c(C)c2c(=O)o1 ?
Cycloheximide cs: 17; Pf growth 96h: inconclusive; Pf growth 48h: inactive

How did Nc1nc(-c2ccc(F)cc2)cs1 do in these assays?
Shiga toxin inh: inactive; Cycloheximide cs: inactive; Pf growth 96h: inconclusive; Pf growth 48h: inactive

How did Cc1c(C(=O)OCC(=O)NC2CC2)oc2ccc(Br)cc12 do in these assays?
Pf growth 96h: inactive; Pf growth 48h: inactive

What do the screens show for `Cc1ccc(NC(=O)COC(=O)C2CC2C)c(S(=O)(=O)N2CCCCC2)c1` (stereo not drawn)?
Shiga toxin inh: inactive; Cycloheximide cs: inactive; Pf growth 96h: inconclusive; Pf growth 48h: inactive

How did O=C(Nc1ccc(-c2nc3ncccc3o2)cc1)c1ccc(Br)o1 do in these assays?
Shiga toxin inh: inactive; Cycloheximide cs: inactive; Pf growth 48h: inconclusive

Results for CS(=O)(=O)c1ccc2nc(NC(=O)C3CCCO3)sc2c1 (stereo not drawn) ?
Shiga toxin inh: inactive; Cycloheximide cs: inactive; Pf growth 96h: inactive; Pf growth 48h: inactive

How did S=C(NCc1ccc(Cl)cc1)Nc1ccc(Cl)cc1Cl do in these assays?
Shiga toxin inh: inactive; Cycloheximide cs: inactive; Pf growth 96h: inconclusive; Pf growth 48h: inactive

What do the screens show for `C=C(C)COc1ccc(-c2ncncc2-c2ccccc2)c(O)c1`?
Shiga toxin inh: inactive; Cycloheximide cs: inactive; Pf growth 96h: 13µM; Pf growth 48h: 9.3µM

What do the screens show for `N#Cc1cccc(NC(=O)Cn2c3[n+](c4ccc(C(F)(F)F)cc42)CCCCC3)c1`?
Shiga toxin inh: inactive; Cycloheximide cs: inactive; Pf growth 96h: 0.83µM; Pf growth 48h: 5.2µM

Results for CCN(CC)c1ccc(NC(=O)COC(=O)c2cccs2)cc1 ?
Shiga toxin inh: 55; Cycloheximide cs: 44; Pf growth 96h: inactive

Results for O=C(Nc1cc(S(=O)(=O)N2CCOCC2)ccc1N1CCCC1)c1ccc(F)cc1 ?
Pf growth 96h: inconclusive; Pf growth 48h: inactive

How did CCn1cc(C(=O)N[C@H](C(=O)NCCN2CCOCC2)C(C)C)c(=O)c2cc3c(cc21)OCO3 do in these assays?
Shiga toxin inh: inactive; Cycloheximide cs: inactive; Pf growth 96h: inactive; Pf growth 48h: inactive

What do the screens show for `C=CCn1c(-c2ccc([N+](=O)[O-])cc2)n[nH]c1=S`?
Shiga toxin inh: inactive; Cycloheximide cs: inactive; Pf growth 96h: 2.3µM; Pf growth 48h: inactive

How did Cc1c(C(=O)O)c(-c2ccccc2)nn1-c1ccccc1 do in these assays?
Shiga toxin inh: inactive; Cycloheximide cs: inactive; Pf growth 96h: 2.9µM; Pf growth 48h: inactive

How did CN1C(=O)c2ccc(NC(=O)CCS(=O)(=O)c3ccccc3)cc2C1=O do in these assays?
Shiga toxin inh: inactive; Cycloheximide cs: inactive; Pf growth 96h: inactive; Pf growth 48h: inactive

What do the screens show for `Fc1ccccc1Cn1c2[n+](c3ccc(C(F)(F)F)cc31)CCCCC2`?
Shiga toxin inh: inactive; Cycloheximide cs: inactive; Pf growth 96h: 2.3µM; Pf growth 48h: inconclusive

What do the screens show for `Cc1ccc(N2C(=O)C3N=NN(CC(=O)N4N=C(c5ccccc5)CC4c4ccccc4)C3C2=O)cc1` (stereo not drawn)?
Shiga toxin inh: inactive; Cycloheximide cs: inactive; Pf growth 96h: inactive; Pf growth 48h: 12µM

Results for CCCNC(=S)Nc1ccc(Cl)cc1Cl ?
Shiga toxin inh: 41; Cycloheximide cs: inactive; Pf growth 96h: inactive; Pf growth 48h: inactive

What do the screens show for `Cc1cc(C(=O)COC(=O)Cn2c(C(F)(F)F)nc3ccccc32)c(C)n1Cc1ccco1`?
Shiga toxin inh: inactive; Cycloheximide cs: inactive; Pf growth 96h: inconclusive

How did COc1ccc2nc(NNC(=O)C3COc4ccccc4O3)sc2c1 (stereo not drawn) do in these assays?
Shiga toxin inh: 55; Cycloheximide cs: 13; Pf growth 96h: inactive; Pf growth 48h: inactive

How did COc1ccc(OC)c(-c2cc(C3CCN(C(=O)OC(C)(C)C)CC3)[nH]n2)c1 do in these assays?
Shiga toxin inh: inactive; Cycloheximide cs: 15; Pf growth 96h: 10µM; Pf growth 48h: inconclusive

Results for CCN1C(=NCCOC)N[C@@H](c2ccccc2)[C@H](C(=O)OC)[C@H]1C ?
Shiga toxin inh: inactive; Cycloheximide cs: inactive; Pf growth 96h: inactive; Pf growth 48h: inactive

What do the screens show for `Nc1nc(-c2cccc(Br)c2)cs1`?
Shiga toxin inh: 82; Cycloheximide cs: 46; Pf growth 96h: inactive

What do the screens show for `Cc1ccc(-c2cc(-c3ccccc3)no2)cc1`?
Pf growth 96h: inactive; Pf growth 48h: inactive

How did CN(C)Cc1ccccc1Sc1ccc(O)cc1O do in these assays?
Shiga toxin inh: inactive; Cycloheximide cs: inactive; Pf growth 96h: inactive; Pf growth 48h: inactive

What do the screens show for `COc1ccc2c(c1)CC1c3c(cc4c(c3-2)OCO4)CC[N+]1(C)[O-]` (stereo not drawn)?
Shiga toxin inh: inactive; Cycloheximide cs: inactive; Pf growth 96h: inconclusive; Pf growth 48h: inactive

How did COc1ccc2[nH]c(C(=O)O)c(CCN3C(=O)c4ccc(C(=O)O)cc4C3=O)c2c1 do in these assays?
Shiga toxin inh: inactive; Cycloheximide cs: 17; Pf growth 96h: inactive; Pf growth 48h: inactive

What do the screens show for `Oc1ccc(-c2cn3ccccc3n2)cc1O`?
Shiga toxin inh: inactive; Cycloheximide cs: inactive; Pf growth 96h: inactive

Results for Clc1ccccc1Sc1cnc2ccccc2n1 ?
Shiga toxin inh: inactive; Cycloheximide cs: 22; Pf growth 96h: inconclusive

What do the screens show for `CC1(CCc2ccc3c(c2)OCO3)NC(=O)c2ccccc2N1` (stereo not drawn)?
Shiga toxin inh: inactive; Cycloheximide cs: inactive; Pf growth 96h: inactive; Pf growth 48h: inactive

Results for Fc1ccc(CNC(=S)Nc2ccc(Cl)cc2Cl)cc1 ?
Shiga toxin inh: inactive; Cycloheximide cs: inactive; Pf growth 96h: inactive; Pf growth 48h: inconclusive

What do the screens show for `Cc1cc(C(=O)COC(=O)[C@H](C)NC(=O)c2ccco2)c(C)n1Cc1ccco1`?
Shiga toxin inh: 59.2; Cycloheximide cs: 35.5; Pf growth 96h: inactive; Pf growth 48h: inactive

How did C[C@H]([C@H](C)N1CC(=O)NC(=O)C1)N1CC(=O)NC(=O)C1 do in these assays?
Shiga toxin inh: inactive; Cycloheximide cs: inactive

What do the screens show for `CCOc1ncccc1C(=O)OCC(=O)c1ccc(C)c(C)c1`?
Shiga toxin inh: 69.8; Cycloheximide cs: 43.5; Pf growth 96h: inactive; Pf growth 48h: inactive

How did O=C(Nc1nc(-c2nc3ccccc3s2)cs1)c1ccc(S(=O)(=O)N2CCOCC2)cc1 do in these assays?
Shiga toxin inh: inactive; Cycloheximide cs: inactive; Pf growth 96h: inactive; Pf growth 48h: inactive
